Laboratory results: PubChem BioAssay (NCATS)
Results filed as inconclusive are left out. Calls of active or inactive are those of the source. The call rests on the fitted dose curve; in most records, active means well fitted inhibition curve with a large enough effect; inconclusive means small, poorly fitted or top-dose-only effect; inactive means flat fitted curve, though single readings scatter.

Assays:
Test in all cases: qHTS profiling for inhibitors of Plasmodium falciparum proliferation (AID 504749); further: nearly all actives have a fitted effect of over 60% in size
Details in all cases: P. falciparum in erythrocytes, SYBR Green DNA, 72 h; series mostly up to 28.7 µM
CP286 = system: CP286
Procedure, shortened: (§1)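 In a 72 h erythrocytic culture (37 C, humidified, 5% CO2) at 2.5% hematocrit and 0.3% starting parasitemia, compounds were tested; SYBR Green I in detergent lysis buffer stained parasite DNA overnight.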

CP291 = system: CP291
Procedure, shortened: as §1

CP297 = system: CP297
Procedure, shortened: as §1

CP305 = system: CP305
Procedure, shortened: as §1

CP315 = system: CP315
Procedure, shortened: as §1

CP325 = system: CP325
Procedure, shortened: as §1

CP329 = system: CP329
Procedure, shortened: as §1

CP335 = system: CP335
Procedure, shortened: as §1

DFO2036 = system: DFO2036
Procedure, shortened: as §1

DIV14 = system: DIV14
Procedure, shortened: as §1

DIV30 = system: DIV30
Procedure, shortened: as §1

Dd2 = system: Dd2
Procedure, shortened: as §1

ECU = system: ECU
Procedure, shortened: as §1

FAB9 = system: FAB9
Procedure, shortened: as §1

GB4 = system: GB4
Procedure, shortened: as §1

HB3 = system: HB3
Procedure, shortened: as §1

JCK = system: JCK
Procedure, shortened: as §1

N140 = system: N140
Procedure, shortened: as §1

DIV17 = system: DIV17
Procedure, shortened: as §1

ICS = system: ICS
Procedure, shortened: as §1

Measured: Potency
Potency means the concentration at half of the fitted maximal effect.

CCC(CC)(CC(=O)Nc1cccc(/C=C/c2nc(C3CCC3)cs2)c1)C(=O)O
not listed: DIV17 | ICS
inactive: all other assays above

CCCCC(CC)COC(=O)c1ccc(N(C)C)cc1 (configuration not stated)
not listed: DIV14
inactive: all other assays above

O=C(O)CCC(=O)Nc1ccc(S(=O)(=O)Nc2nccs2)cc1
not listed: CP325
inactive: all other assays above

c1ccc(CC2=NCCN2)cc1
not listed: CP335
inactive: all other assays above

CCOc1ccccc1OCCN[C@H](C)Cc1ccc(OC)c(S(N)(=O)=O)c1
not listed: GB4 | DIV17
inactive: all other assays above

CCN(CC)CCNc1ccc(CO)c2sc3ccccc3c(=O)c12
active: CP286 2 µM | CP291 4.78 µM | CP297 1.69 µM | CP305 3.79 µM | CP315 6.01 µM | CP325 4.78 µM | CP329 4.78 µM | CP335 1.51 µM | DFO2036 0.447 µM | DIV14 4.26 µM | DIV17 2.39 µM | DIV30 9.53 µM | Dd2 2.24 µM | ECU 0.708 µM | GB4 1.2 µM | HB3 8.91 µM | ICS 2 µM | JCK 11.2 µM | N140 0.708 µM

CCN(CC)CCNC(=O)COc1ccc(OC)cc1
not listed: GB4
inactive: all other assays above

CCCc1ncc(C[n+]2ccccc2C)c(N)n1
not listed: CP335
inactive: all other assays above

COc1ccc(C(=O)c2ccccc2O)c(O)c1
active: ICS 2.51 µM
not listed: DIV14 | DIV30 | GB4 | JCK | N140 | DIV17
inactive: all other assays above

C/C=C/c1ccc(O)c(OC)c1
not listed: DIV14 | DIV30 | ICS
inactive: all other assays above

O=C(O)C1(C(=O)O)CCC1.[NH2-].[NH2-].[Pt+2]
active: HB3 10 µM
not listed: Dd2 | ICS
inactive: all other assays above

N/C(=N\N=C\c1ccc(Cl)cc1)N/N=C/c1ccc(Cl)cc1
inactive: CP291 | CP297 | CP305 | CP315 | CP325 | CP329 | DIV14 | DIV17 | DIV30
active: CP286 3.55 µM | DFO2036 3.16 µM | ICS 2.24 µM

Cl/C(=C\n1cncn1)c1ccc(Cl)cc1Cl
not listed: ICS
inactive: all other assays above

C#C[C@]1(O)CC[C@H]2[C@@H]3CCC4=CC(=O)CC[C@@H]4[C@H]3CC[C@@]21CC
not listed: HB3 | ICS
inactive: all other assays above

C=CCN1CCc2nc(N)sc2CC1
not listed: CP335 | ICS
inactive: all other assays above

CCNC(=O)NCc1cccc(Cl)c1
not listed: DIV17 | ICS
inactive: all other assays above

CC(C)Nc1cccnc1N1CCN(C(=O)c2cc3cc(NS(C)(=O)=O)ccc3[nH]2)CC1
active: DIV14 0.379 µM | DIV17 1.07 µM | ICS 7.94 µM
not listed: DIV30 | Dd2
inactive: all other assays above

CC(=O)Nc1ccc(S(=O)(=O)Nc2ccc([N+](=O)[O-])cc2)cc1
not listed: DIV30
inactive: all other assays above

COc1ccc2c(c1)c1c3n2CCN(C)C3=NCC1
not listed: DIV17
inactive: all other assays above

Cn1c(=O)c2[nH]c(Br)nc2n(C)c1=O
not listed: DFO2036
inactive: all other assays above

CCC(C(=O)OCCOCCN(CC)CC)c1ccccc1 (configuration not stated)
active: CP297 15.1 µM
not listed: CP335 | DIV14 | Dd2 | GB4 | DIV17
inactive: all other assays above

CC(=O)NCCCCCC(=O)O
not listed: DIV17
inactive: all other assays above

CCCCCCCCCCCCOCCOCCOCCOCCOCCOCCOCCOCCOCCO
active: Dd2 12.6 µM
not listed: CP335 | DIV14 | ECU | GB4 | HB3 | N140 | DIV17 | ICS
inactive: all other assays above

Cc1ccc(-c2ncc(Cl)cc2-c2ccc(S(C)(=O)=O)cc2)cn1
active: DIV17 15.1 µM
inactive: CP286 | CP291 | CP297 | CP305 | CP315 | CP325 | CP329 | FAB9

CCc1ccc(C(=O)C(C)CN2CCCCC2)cc1 (configuration not stated)
not listed: DIV17
inactive: all other assays above

CC(=O)OCC(=O)[C@H]1CC[C@H]2[C@@H]3CCC4=CC(=O)CC[C@]4(C)[C@H]3CC[C@]12C
not listed: ICS
inactive: all other assays above

C#C[C@]1(OC(C)=O)CC[C@H]2[C@@H]3CCC4=C/C(=N/O)CC[C@@H]4[C@H]3CC[C@@]21CC
not listed: CP335 | DIV14 | DIV17
inactive: all other assays above

C[N+]1(CC2COC(c3ccccc3)(C3CCCCC3)O2)CCCCC1 (configuration not stated)
active: CP286 5.01 µM | CP291 4.78 µM | CP297 6.01 µM | CP305 4.78 µM | CP315 6.01 µM | CP325 6.75 µM | DFO2036 7.94 µM | DIV14 6.01 µM | DIV17 6.01 µM | DIV30 6.75 µM | Dd2 7.08 µM | ECU 4.47 µM | FAB9 3.16 µM | GB4 3.38 µM | HB3 4.47 µM | ICS 4.47 µM | JCK 12.6 µM | N140 11.2 µM

COc1cc(N)c(Cl)cc1C(=O)NC1CCN(Cc2ccccc2)CC1
not listed: DIV30 | GB4
inactive: all other assays above

CCCCc1cc2ccccc2c(OCCN(C)C)n1
not listed: Dd2 | GB4 | ICS
inactive: all other assays above
